Laboratory results reported in PubChem BioAssay.
Calls of active or inactive are those of the source.

Legend:
Albumin (Bos taurus) = Albumin (Bos taurus) (UniProt P02769); assay: compounds binding labelled BSA control protein – biochemical, small-molecule microarray, Alexa647 label, 635/667 nm fluorescence, artefact control for SMM control protein annotation, profiling panel (AID 1118); details: BSA-A647 binding, fluorescence 635 nm, higher = more signal;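 also: score merges 667 nm emission intensity and signal-to-noise per printed compound spot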
[1] = probe aXIP binding to arrayed compounds – biochemical, NeuroSMM set, 635/667 nm fluorescence, primary screen (AID 1119); details: small-molecule microarray, higher = more signal, called active from +8 up or from −8 down;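 also: probe is the protein aXip251-270 applied at 1 µg/mL to compound-printed slides; binding of probe to printed compounds measured as 667 nm fluorescence plus signal to noise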
[2] = probe aNOTCH3 binding on compound microarray – biochemical, small-molecule microarray, 635/667 nm fluorescence, primary screen (AID 1120); details: higher = more signal;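 also: probe is a biotin-tagged antibody raised against NOTCH3 rather than NOTCH3 protein; score merges spot fluorescence near 667 nm with spot signal to noise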
[3] = probe aNOTCH2 binding on compound microarray – biochemical, small-molecule microarray, 635/667 nm fluorescence, primary screen (AID 1121); details: higher = more signal;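 also: score merges feature fluorescence read at 667 nm with its signal to noise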
[4] = target: Carbonic anhydrase 2 (Homo sapiens) (UniProt P00918); assay: compounds binding carbonic anhydrase 2 – biochemical, small-molecule microarray, Alexa647-labelled CAII, profiling panel (AID 1122); details: CAII-A647 binding fluorescence, higher = more signal
[5] = COS7 lysate on small-molecule microarray, probe aHis, 635 nm (AID 1123); details: COS7 cell lysate, fluorescence, higher = more signal;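 also: z-score combines 667nm fluorescence intensity with signal-to-noise per printed compound spot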
[6] = probe aLAP1 signal on lysate-treated microarray – cell lysate, small-molecule microarray, COS7 lysate, primary screen (AID 1124); details: probe aLAP1, fluorescence, higher = more signal;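 also: lysate comes from COS7 cells expressing LAP1 and is applied at 0.3 µg/mL; score merges spot fluorescence near 667 nm with signal-to-noise over triplicate slides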
Sam68 (KHDRBS1) = assay: compounds binding KHDRBS1 protein – biochemical, small-molecule microarray, 635 nm fluorescence, primary screen (AID 1125); details: higher = more signal;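 also: score merges 667 nm channel intensity with signal to noise over triplicate slides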
[7] = test system: Chordin-like protein 2 (CHRDL2); assay: compounds binding chordin-like 2 – biochemical, small-molecule microarray, 635 nm fluorescence, primary screen (AID 1126); details: fluorescence 635 nm, higher = more signal;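 also: printed compound slides probed with Chrdl2 protein at 4 µg/mL for 1 h at 4 C; score merges 667 nm emission intensity with signal to noise over three replicate slides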
[8] = target: Concanavalin-A (Canavalia ensiformis) (UniProt P02866); assay: compounds binding concanavalin A lectin – biochemical, small-molecule microarray, Alexa647 label, 635 nm, artefact control for SMM control protein annotation, primary screen (AID 1127); details: ConA-A647 binding fluorescence, higher = more signal;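 also: z combines 667 nm emission intensity with signal-to-noise across three replicate slides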
[9] = compounds binding Alexa647 anti-His antibody – biochemical, small-molecule microarray, 635 nm fluorescence, artefact control for SMM control protein annotation, primary screen (AID 1128); details: higher = more signal;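 also: score merges feature fluorescence with signal-to-noise for each printed compound spot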
[10] = test system: Human papillomavirus type 1a E7 protein (residues 1-88); assay: HPV1a E7 small-molecule binders, primary screen, biochemical, small-molecule microarray, residues 1-88, 635 nm (AID 1129); details: small-molecule microarray binding, fluorescence 635 nm; higher = more signal
[11] = target: Focal adhesion kinase 1 (Homo sapiens) (UniProt Q05397); assay: PTK2 protein binding on printed compound slides – biochemical, small-molecule microarray, 635/667 nm fluorescence, BSA, DTT, primary screen (AID 1130); details: 635 nm fluorescence, higher = more signal;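 also: composite of spot emission at 667 nm and signal to noise over triplicate slides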
[12] = test system: Fibrinogen (Alexa647-labelled); assay: Alexa647-fibrinogen binding to printed small molecules – biochemical, small-molecule microarray, 635/667 nm fluorescence, artefact control for SMM control-protein annotation, profiling panel (AID 1131); details: fibrinogen-A647 binding fluorescence, higher = more signal;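 also: z-score merges 667 nm fluorescence with per-spot signal-to-noise over triplicate slides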
[13] = target: Follistatin (Homo sapiens) (UniProt P19883); assay: FST protein binding to printed compounds – biochemical, small-molecule microarray, 635/667 nm fluorescence, primary screen (AID 1132); details: 635 nm fluorescence, higher = more signal
[14] = target: Fibroblast growth factor 2 (Homo sapiens) (UniProt P09038); assay: basic fibroblast growth factor binding to printed compounds – biochemical, small-molecule microarray, 635/667 nm fluorescence, primary screen (AID 1133); details: FGF2, fluorescence 635/667, higher = more signal
[15] = JC-1 mitochondrial potential readout, lung cancer cells – cell-based, A549, JC-1 fluorescence, basal, 24 h, 100 nL, profiling panel (AID 1138); details: higher = more signal;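 also: A549 lung adenocarcinoma cells under basal conditions with no added stimulus; test concentration not given here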
Lefty1 = Lefty1 protein binding to printed compounds – biochemical, small-molecule microarray, 635/667 nm fluorescence, primary screen (AID 1139); details: fluorescence 635/667, higher = more signal
[16] = test system: wheat germ agglutinin (Triticum aestivum), Alexa647-labelled; assay: Alexa647-WGA lectin binding to printed small molecules – biochemical, small-molecule microarray, 635/667 nm fluorescence, artefact control for SMM control-protein annotation, profiling panel (AID 1140); details: WGA-A647 binding, 635 nm fluorescence, higher = more signal;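 also: score merges 667 nm feature emission with signal to noise over triplicate slides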
[17] = target: Luciferin 4-monooxygenase (Photinus pyralis) (UniProt P08659); assay: inhibition of purified Photinus pyralis luciferase – biochemical, luminescence, purified enzyme, 2006 set, primary screen (AID 1141); details: purified firefly luciferase, SteadyGlo luminescence, 30 min; higher = more signal, called active from +8 up or from −8 down;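 also: cell-free assay with purified firefly luciferase at 100 ng per well in PBS; test concentration not given here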
Sequence of Luciferin 4-monooxygenase (Photinus pyralis) (P08659 whole entry, looked up): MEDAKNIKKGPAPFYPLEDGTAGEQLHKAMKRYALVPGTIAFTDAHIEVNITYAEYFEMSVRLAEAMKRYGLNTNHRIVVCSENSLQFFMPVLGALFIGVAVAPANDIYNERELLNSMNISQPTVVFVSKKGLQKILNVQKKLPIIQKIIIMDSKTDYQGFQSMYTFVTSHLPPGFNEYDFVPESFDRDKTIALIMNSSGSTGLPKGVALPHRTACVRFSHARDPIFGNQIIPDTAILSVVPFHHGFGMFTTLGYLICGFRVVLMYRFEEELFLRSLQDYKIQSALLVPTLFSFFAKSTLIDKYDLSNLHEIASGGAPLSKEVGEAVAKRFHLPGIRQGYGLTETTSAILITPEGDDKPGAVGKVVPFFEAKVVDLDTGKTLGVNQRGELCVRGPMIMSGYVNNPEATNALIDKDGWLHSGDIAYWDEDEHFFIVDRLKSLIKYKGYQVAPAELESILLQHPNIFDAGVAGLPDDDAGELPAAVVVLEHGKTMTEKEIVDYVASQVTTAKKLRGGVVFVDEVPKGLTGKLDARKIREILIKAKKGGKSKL

Sequence of Albumin (Bos taurus) (P02769 whole entry, looked up): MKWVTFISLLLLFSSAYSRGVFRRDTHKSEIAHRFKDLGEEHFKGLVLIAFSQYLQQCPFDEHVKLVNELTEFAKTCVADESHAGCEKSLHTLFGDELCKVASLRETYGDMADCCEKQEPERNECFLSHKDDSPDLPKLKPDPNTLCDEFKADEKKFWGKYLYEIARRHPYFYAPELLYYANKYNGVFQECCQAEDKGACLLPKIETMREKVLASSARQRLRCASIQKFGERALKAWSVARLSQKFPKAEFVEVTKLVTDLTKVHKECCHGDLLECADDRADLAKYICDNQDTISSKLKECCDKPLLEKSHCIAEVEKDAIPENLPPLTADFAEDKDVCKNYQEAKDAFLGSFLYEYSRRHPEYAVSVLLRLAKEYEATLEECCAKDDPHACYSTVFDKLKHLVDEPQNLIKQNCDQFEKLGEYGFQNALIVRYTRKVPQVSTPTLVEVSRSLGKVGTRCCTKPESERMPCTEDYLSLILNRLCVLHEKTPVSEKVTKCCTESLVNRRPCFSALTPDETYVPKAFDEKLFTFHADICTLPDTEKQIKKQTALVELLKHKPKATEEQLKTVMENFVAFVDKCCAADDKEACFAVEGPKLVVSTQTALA
Sequence of Fibroblast growth factor 2 (Homo sapiens) (P09038 whole entry, looked up): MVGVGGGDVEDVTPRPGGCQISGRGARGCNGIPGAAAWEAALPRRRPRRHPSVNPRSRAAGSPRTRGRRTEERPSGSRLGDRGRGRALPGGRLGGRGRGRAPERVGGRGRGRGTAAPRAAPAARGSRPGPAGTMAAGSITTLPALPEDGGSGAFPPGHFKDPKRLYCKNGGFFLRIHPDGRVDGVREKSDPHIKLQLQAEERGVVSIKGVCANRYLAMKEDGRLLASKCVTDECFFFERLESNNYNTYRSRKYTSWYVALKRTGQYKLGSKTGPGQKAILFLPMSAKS
Sequence of Concanavalin-A (Canavalia ensiformis) (P02866 whole entry, looked up): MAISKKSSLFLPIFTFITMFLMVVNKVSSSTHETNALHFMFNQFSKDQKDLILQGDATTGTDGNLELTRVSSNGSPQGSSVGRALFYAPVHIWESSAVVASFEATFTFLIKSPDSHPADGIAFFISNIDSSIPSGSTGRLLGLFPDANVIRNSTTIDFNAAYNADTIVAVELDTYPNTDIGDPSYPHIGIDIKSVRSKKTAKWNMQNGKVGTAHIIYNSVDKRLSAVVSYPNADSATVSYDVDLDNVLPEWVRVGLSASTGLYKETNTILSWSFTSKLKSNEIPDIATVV
Sequence of Follistatin (Homo sapiens) (P19883 whole entry, looked up): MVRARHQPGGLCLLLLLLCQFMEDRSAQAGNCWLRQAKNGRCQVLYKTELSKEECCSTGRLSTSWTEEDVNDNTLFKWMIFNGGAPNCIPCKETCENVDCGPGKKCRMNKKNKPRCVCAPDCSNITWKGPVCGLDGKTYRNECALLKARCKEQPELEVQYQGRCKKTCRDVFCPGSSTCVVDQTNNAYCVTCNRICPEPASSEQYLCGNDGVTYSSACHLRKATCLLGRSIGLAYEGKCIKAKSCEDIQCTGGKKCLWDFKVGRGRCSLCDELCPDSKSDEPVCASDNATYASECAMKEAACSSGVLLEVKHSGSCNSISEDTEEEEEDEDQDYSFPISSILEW
Sequence of Focal adhesion kinase 1 (Homo sapiens) (Q05397 whole entry, looked up): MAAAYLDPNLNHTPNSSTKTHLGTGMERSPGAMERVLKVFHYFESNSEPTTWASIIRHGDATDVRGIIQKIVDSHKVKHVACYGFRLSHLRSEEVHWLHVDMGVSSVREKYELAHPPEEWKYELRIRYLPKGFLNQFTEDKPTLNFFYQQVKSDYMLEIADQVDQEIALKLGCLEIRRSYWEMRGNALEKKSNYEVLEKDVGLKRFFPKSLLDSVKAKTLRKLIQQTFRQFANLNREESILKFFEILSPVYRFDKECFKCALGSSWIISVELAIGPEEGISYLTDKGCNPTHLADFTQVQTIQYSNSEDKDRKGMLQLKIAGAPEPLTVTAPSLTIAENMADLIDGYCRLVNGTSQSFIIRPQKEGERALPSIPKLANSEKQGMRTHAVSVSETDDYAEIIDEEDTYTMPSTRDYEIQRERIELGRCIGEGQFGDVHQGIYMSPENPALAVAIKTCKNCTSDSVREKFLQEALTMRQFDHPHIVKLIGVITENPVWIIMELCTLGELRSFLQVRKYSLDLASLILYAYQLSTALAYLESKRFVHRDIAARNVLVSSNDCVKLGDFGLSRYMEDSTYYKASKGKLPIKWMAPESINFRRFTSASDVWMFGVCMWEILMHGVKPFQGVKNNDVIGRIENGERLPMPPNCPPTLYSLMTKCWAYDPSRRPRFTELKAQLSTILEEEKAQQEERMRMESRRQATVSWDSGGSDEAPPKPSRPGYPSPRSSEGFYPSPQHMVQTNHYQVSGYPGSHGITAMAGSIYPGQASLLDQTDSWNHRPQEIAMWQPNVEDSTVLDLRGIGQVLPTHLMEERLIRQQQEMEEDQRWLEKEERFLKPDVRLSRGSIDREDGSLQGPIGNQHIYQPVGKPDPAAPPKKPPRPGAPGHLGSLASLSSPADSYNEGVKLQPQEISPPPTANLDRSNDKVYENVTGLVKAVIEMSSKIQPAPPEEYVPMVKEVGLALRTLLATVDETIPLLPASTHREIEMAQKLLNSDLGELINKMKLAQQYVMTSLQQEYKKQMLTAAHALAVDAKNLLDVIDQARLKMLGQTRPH

Compound | composite z-score (Albumin (Bos taurus)) | composite Z-score [1] | composite z-score [2] | composite z-score [3] | composite z-score [4] | composite z-score [5] | composite z-score [6] | composite z-score (Sam68 (KHDRBS1)) | composite z-score [7] | composite z-score [8] | composite z-score [9] | composite z-score [10] | composite z-score [11] | composite z-score [12] | composite z-score [13] | composite z-score [14] | z-score [15] | composite z-score (Lefty1) | composite z-score [16] | z-score [17]
C=CC[C@@H](OC(=O)Nc1ccc(OC)cc1)c1ccc(OCCO)cc1 | 0.384 | 0.166 (inactive) | -0.46 | -0.0911 | 0.709 | 0.31 | -0.347 | -0.661 | -2 | -1.54 | -0.662 | -0.646 | -0.676 | -3 | -0.787 | -1.6 | -0.371 | -0.999 | -0.262 | -5.18 (inactive)
COCCOC(=O)N1C(=O)[C@@]2(c3cc(C#CC4=CCCCC4)ccc31)[C@H](C(=O)N1CCN(c3ncccn3)CC1)[C@H]1C(=O)O[C@H](c3ccccc3)[C@H](c3ccccc3)N1[C@@H]2c1ccc(O)cc1 | 0.649 | 0.215 (inactive) | 0.061 | -0.0304 | 0.541 | 1.09 | 0.615 | 1.29 | 0.204 | 1.13 | 1.26 | 1.19 | 0.778 | 0.804 | 1.21 | 0.29 | -1.05 | 0.819 | 1.11 | -0.94 (inactive)
COc1ccc(C(O)C2C=CC3C(=O)N(c4ccccc4)C(=O)C3N2Nc2ccccc2)cc1OCc1ccccc1 (stereo not given) | 0.853 | 0.153 (inactive) | 0.505 | -0.0798 | 0.503 | 3.06 | 0.0392 | 1.31 | -0.356 | 1.09 | 0.621 | 1.24 | 0.315 | 0.942 | 1.22 | -0.132 | -0.0208 | 0.788 | 1.22 | -0.414 (inactive)
CC(C)CNC(=O)[C@@]1(c2ccc([N+](=O)[O-])cc2)CC(=O)N(C2CCCCC2)[C@@H]1c1ccc(CO)cc1I | 0.441 | 0.0911 (inactive) | -0.0598 | -0.0761 | 0.469 | 1.86 | 0.15 | 0.754 | -0.662 | 0.282 | -0.423 | 0.676 | 0.295 | -0.106 | -0.0906 | 0.669 | 1.86 | -0.411 | 1.15 | -0.712 (inactive)
O=C1O[C@@H](c2ccccc2)[C@@H](c2ccccc2)N2[C@@H](c3ccc(O)cc3)[C@]3(C(=O)Nc4ccc(C#CCCO)cc43)[C@@H](C(=O)Nc3nc4ccccc4s3)[C@H]12 | 0.827 | -0.0011 (inactive) | -0.0265 | -0.115 | 0.507 | 0.999 | 0.887 | 1.29 | -0.0623 | 0.616 | 0.709 | 1.23 | 0.31 | 0.682 | 1.25 | 1.01 | -2.38 | 0.531 | 0.552 | -0.155 (inactive)
COC(=O)C1(Cc2ccccc2)C=C2C(=C(c3ccccc3)C(=O)C2C)CN1 (stereo not given) | 0.544 | 0.257 (inactive) | 1.59 | 0.839 | 0.725 | 2.3 | 0.906 | -0.305 | 0.0887 | -1.56 | 1.76 | 1.11 | -0.0788 | 0.152 | -0.111 | 0.404 | 0.408 | -0.586 | 0.943 | 1.98 (inactive)
CCCC[C@@H]1C[C@H]1[C@@H](NC(=O)c1cccnc1)c1ccc(-c2ccccc2)cc1 | -0.294 | -0.0683 (inactive) | -0.306 | -0.174 | -0.357 | 0.208 | -0.193 | -0.0982 | -1.56 | -0.633 | -0.238 | -0.647 | -0.14 | -2.12 | -1.17 | -2.03 | 0.475 | -0.815 | -0.166 | 0.0562 (inactive)
O=C1NC(=O)C2C1C=CC(C(O)c1c(F)cccc1Cl)N2Nc1ccccn1 (stereo not given) | 0.179 | -0.527 (inactive) | -0.0009 | 0.0203 | 0.805 | -0.42 | 1 | 0.0076 | 0.676 | -0.453 | 0.582 | 0.257 | 0.202 | 0.776 | 0.477 | 0.731 | 0.52 | -0.236 | 0.228 | -0.194 (inactive)
NC(=O)NCC#Cc1ccc2c(c1)[C@]1(C(=O)N2)[C@H](c2ccc(O)cc2)N2[C@H](c3ccccc3)[C@H](c3ccccc3)OC(=O)[C@H]2[C@@H]1C(=O)Nc1nc2ccccc2s1 | 0.121 | 0.0296 (inactive) | -0.0259 | -0.0203 | 0.431 | 0.66 | 0.11 | 0.637 | 1.17 | 0.962 | -0.185 | 0.622 | -0.15 | 0.666 | 1.44 | 1.49 | -2.24 | 0.9 | 0.717 | -1.49 (inactive)
CC(C)N1CC=CC23O[C@@H]4C=CCOC(=O)[C@@H]4[C@H]2C(=O)N(C(C)CO)[C@@H]3C1=O (stereo not given in full) | -0.385 | 0.365 (inactive) | -0.149 | -0.0891 | 0.406 | 0.0561 | 1.06 | -0.876 | -1.03 | 0.261 | -0.221 | -0.915 | -0.202 | -0.179 | -0.901 | -0.678 | -0.374 | -0.941 | -0.158 | 0.169 (inactive)
COC(=O)C1(Cc2ccccc2)C=C2C(=C(C(C)C)C(=O)C2C)CN1 (stereo not given) | 0.628 | 2.34 (inactive) | 0.183 | 0.168 | 0.676 | 1.62 | 0.6 | -1.52 | -1.3 | -1.83 | 3.27 | -0.11 | 0.757 | -0.72 | -1.25 | -1.07 | -1.83 | -1.36 | 0.349 | 1.27 (inactive)
